From the supplement of paper PMC8975748 come the findings set out here.

Counter-ions that a name gives are not always drawn.

The assay concerns Saccharomyces cerevisiae BY4741 SeMeCo community. Put plainly: z-score of subpopulation abundance vs DMSO median, subpopulation auxotrophic for LM; higher = larger share of this subpopulation than in DMSO controls. The conditions noted are these: 10 µM; 24 h; SM minimal medium; subpopulation (auxotrophy): LM. The protocol: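 Fluorescent four-plasmid SeMeCo (self-establishing metabolically cooperating S. cerevisiae BY4741 community; plasmids pH-mRuby2, pL-mWasabi, pU-eCFP, pM-TagRFP657) was grown 24 h in minimal SM medium with each Selleck FDA-approved drug at 10 µM in 384-well plates. Cells were fixed and imaged by high-content confocal microscopy. For each auxotrophic subpopulation (and the prototroph), a z-score gives the deviation from the DMSO vehicle-control population median.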
With `C[C@H]1c2cccc(O)c2C(O)=C2C(=O)[C@]3(O)C(O)=C(C(N)=O)C(=O)[C@@H](N(C)C)[C@@H]3[C@@H](O)[C@@H]21` [Doxycycline monohydrate], the “z-score of subpopulation abundance” value was found to be 0.

As to `CCN(CC)C(=O)[C@@]1(c2ccccc2)C[C@H]1CN` [Levomilnacipran Hydrochloride], the “z-score of subpopulation abundance” value is -1.21.

`Cn1cc(C(=O)[C@@H]2CCc3[nH]cnc3C2)c2ccccc21` [Ramosetron Hydrochloride]: the “z-score of subpopulation abundance” value worked out at 0.12.

In the case of `CCC(=O)NS(=O)(=O)c1ccc(-c2c(-c3ccccc3)noc2C)cc1` [Parecoxib], the “z-score of subpopulation abundance” value stood at 0.77.

In the case of `C=CCCCCCCCCC(=O)[O-].C=CCCCCCCCCC(=O)[O-].[Zn+2]` [Zinc Undecylenate], the “z-score of subpopulation abundance” value was -2.11.

Turning to `COc1cc(Cc2cnc(N)nc2N)cc(OC)c1OC` [Trimethoprim], the “z-score of subpopulation abundance” value was -0.07.

Consider `Cc1cccc(C#Cc2ccccc2)n1`, for which the “z-score of subpopulation abundance” value is -0.31.

As to `CCN(CC)CCOc1ccc(C(=C(Cl)c2ccccc2)c2ccccc2)cc1` [Clomifene citrate], the “z-score of subpopulation abundance” value turned out to be 1.33.

Consider `CN[C@H]1CC[C@@H](c2ccc(Cl)c(Cl)c2)c2ccccc21` [Sertraline HCl], for which the “z-score of subpopulation abundance” value is -0.97.

With `CC(=O)O[C@H]1C[C@@]2(C)[C@@H](C[C@@H](O)[C@H]3[C@@]4(C)CC[C@@H](O)[C@@H](C)[C@@H]4CC[C@@]32C)/C1=C(\CCC=C(C)C)C(=O)O` [Fusidate Sodium], the “z-score of subpopulation abundance” value is -0.02.

Consider `Cc1cc(C)nc(NS(=O)(=O)c2ccc(N)cc2)n1` [Sulfamethazine], for which the “z-score of subpopulation abundance” value turned out to be 0.84.

Regarding `Nc1nc(N)nc(-c2cc(Cl)ccc2Cl)n1` [Irsogladine], the “z-score of subpopulation abundance” value was 0.16.

Regarding `COCCCN1CCC(NC(=O)c2cc(Cl)c(N)c3c2OCC3)CC1` [Prucalopride Succinate], the “z-score of subpopulation abundance” value is -0.18.

As for `NC(=O)C(c1ccccc1)(c1ccccc1)[C@@H]1CCN(CCc2ccc3c(c2)CCO3)C1` [Darifenacin HBr], the “z-score of subpopulation abundance” value is -0.2.

For the compound `N#Cc1ccc2[nH]cc(CCCCN3CCN(c4ccc5oc(C(N)=O)cc5c4)CC3)c2c1` [Vilazodone], the “z-score of subpopulation abundance” value was determined as 0.35.

As for `C[C@@H]1C/C=C/C=C/C=C/C=C/[C@H](O[C@@H]2O[C@H](C)[C@@H](O)[C@H](N)[C@@H]2O)C[C@@H]2O[C@](O)(C[C@@H](O)C[C@H]3O[C@@H]3/C=C/C(=O)O1)C[C@H](O)[C@H]2C(=O)O` [Natamycin], the “z-score of subpopulation abundance” value was 2.04.

For `Nc1ccc(/N=N/c2ccccc2)c(N)n1` [Phenazopyridine HCl], the “z-score of subpopulation abundance” value came out at 0.47.

Consider `CC[C@@H]([C@H](C)O)n1ncn(-c2ccc(N3CCN(c4ccc(OC[C@@H]5CO[C@@](Cn6cncn6)(c6ccc(F)cc6F)C5)cc4)CC3)cc2)c1=O` [Posaconazole], for which the “z-score of subpopulation abundance” value turned out to be 4.46.

As to `CC1(C)S[C@@H]2[C@H](NC(=O)Cc3ccccc3)C(=O)N2[C@H]1C(=O)O` [Benzathine penicilline], the “z-score of subpopulation abundance” value is -0.93.

Take `N[C@@H]1CONC1=O` [D-Cycloserine]: the “z-score of subpopulation abundance” value was 0.54.

As for `CCN1CCN(C(=O)N[C@@H](C(=O)N[C@@H]2C(=O)N3C(C(=O)O)=C(CSc4nnnn4C)CS[C@H]23)c2ccc(O)cc2)C(=O)C1=O` [Cefoperazone], the “z-score of subpopulation abundance” value was 1.36.

Take `C#C[C@]1(OC(C)=O)CC[C@H]2[C@@H]3CCC4=C[C@@H](OC(C)=O)CC[C@@H]4[C@H]3CC[C@@]21C` [Ethynodiol diacetate]: the “z-score of subpopulation abundance” value turned out to be 0.57.

Consider `COc1cc([C@@H]2c3cc4c(cc3[C@@H](O[C@@H]3O[C@@H]5CO[C@@H](C)O[C@H]5[C@H](O)[C@H]3O)[C@H]3COC(=O)[C@H]23)OCO4)cc(OC)c1O` [Etoposide], for which the “z-score of subpopulation abundance” value turned out to be 0.96.

As for `CC(C(O)c1ccc(O)cc1)N1CCC(Cc2ccccc2)CC1` (stereo not given) [Ifenprodil Tartrate], the “z-score of subpopulation abundance” value is -0.75.

On to `CN(C)CC/C=C1/c2ccccc2Sc2ccc(Cl)cc21` [Chlorprothixene], for which the “z-score of subpopulation abundance” value was 0.18.

Take `COc1ccc(C[C@H](N)C(=O)N[C@H]2[C@@H](O)[C@H](n3cnc4c(N(C)C)ncnc43)O[C@@H]2CO)cc1` [Puromycin 2HCl]: the “z-score of subpopulation abundance” value was -0.47.

Turning to `O=C(NCCO[N+](=O)[O-])c1cccnc1` [Nicorandil], the “z-score of subpopulation abundance” value was -0.01.

As for `CC(C)(C)C(=O)C(Oc1ccc(Cl)cc1)n1ccnc1` (stereo not given) [Climbazole], the “z-score of subpopulation abundance” value amounted to 0.49.

For `CN(Cc1ccc(C(C)(C)C)cc1)Cc1cccc2ccccc12` [Butenafine HCl], the “z-score of subpopulation abundance” value was -0.39.

Take `CCN(CC)CCNC(=O)c1cc(Cl)c(N)cc1OC` [Metoclopramide HCl]: the “z-score of subpopulation abundance” value was determined as 0.33.

For the compound `CN1CC2c3ccccc3Oc3ccc(Cl)cc3C2C1` (stereo not given) [Asenapine maleate], the “z-score of subpopulation abundance” value stood at 0.5.

For the compound `CN[C@@H]1[C@H](O)[C@H](NC)[C@H]2O[C@@]3(O)C(=O)C[C@@H](C)O[C@H]3O[C@@H]2[C@H]1O` [Spectinomycin 2HCl], the “z-score of subpopulation abundance” value is -1.03.

`COc1ccnc(C[S+]([O-])c2nc3cc(-n4cccc4)ccc3[nH]2)c1C` (stereo not given) [Ilaprazole sodium]: the “z-score of subpopulation abundance” value was 1.43.

Take `CCCc1nn(C)c2c(=O)[nH]c(-c3cc(S(=O)(=O)N4CCN(C)CC4)ccc3OCC)nc12` [Sildenafil Mesylate]: the “z-score of subpopulation abundance” value was -0.29.

Take `CN(C)CCCN1c2ccccc2Sc2ccc(Cl)cc21` [Chlorpromazine HCl]: the “z-score of subpopulation abundance” value came out at 0.96.

As to `O=C1OC(CN2CCOCC2)CN1/N=C/c1ccc([N+](=O)[O-])o1` (stereo not given) [Furaltadone HCl], the “z-score of subpopulation abundance” value is -0.57.

As to `C[N+]1(C)CCC(OC(=O)C(O)(c2ccccc2)C2CCCC2)C1` (stereo not given) [Glycopyrrolate], the “z-score of subpopulation abundance” value was -0.6.

With `CC[C@H](C)C(=O)O[C@H]1C[C@H](O)C=C2C=C[C@H](C)[C@H](CC[C@@H](O)C[C@@H](O)CC(=O)O)[C@H]21` [Pravastatin], the “z-score of subpopulation abundance” value worked out at 0.2.

In the case of `CCc1cc(C(N)=S)ccn1` [Ethionamide], the “z-score of subpopulation abundance” value amounted to 0.32.

Turning to `O=C1CCc2cc(OCCCCc3nnnn3C3CCCCC3)ccc2N1` [Cilostazol], the “z-score of subpopulation abundance” value was -0.83.
